The text below walks through data of ChEMBL document CHEMBL1857833, “Screening and optimization of specific chemical series against human African Trypanosomiasis (HAT)”.

Broadly, the % inhibition is the relative decrease from the control value, in per cent.

The structures appear in SMILES notation. In all, about 4,400 compounds went through this assay and about 390 (8.9%) showed an effect of 50% or more. Only a selection was taken, and strong results are over-represented in it overall.

This assay concerns Trypanosoma brucei. In words: DNDI: Inhibition of Human African Trypanosomiasis, SBRI 427, in vitro at 2 ug.mL-1. It is filed as functional.
As for `CCN(CC)CCNCc1coc(-c2ccccc2Cl)n1`, the “% inhibition” value is listed as -11%. The figure for `Cc1ccc(/C(=N/O)NCCN2CCOCC2)c(Oc2ccc3ccccc3c2)n1` is 15%; for `COc1ccc(-c2nc(CN3CCN(c4ccc(C(C)=O)cc4)CC3)co2)cc1` it is 4%. Regarding `CC(C)c1ccc(Oc2ncccc2/C(=N/O)N(C)Cc2ccco2)cc1`, the “% inhibition” value turned out to be 75%. The value for `COc1ccc(Oc2nc(C)ccc2/C(=N/O)N2CCCCC2)cc1` was 28%; that for `CN(Cc1coc(-c2ccc(Br)cc2)n1)Cc1ccco1` was 29%; that for `CCN(Cc1ccccc1)Cc1coc(-c2cc(OC)c(OC)c(OC)c2)n1` was -20%. The value for `CCOc1ccccc1CN/C(=N\O)c1ccnc(Oc2ccc(F)c(F)c2)c1` was 13%; that for `CCOc1ccccc1CN/C(=N\O)c1cccnc1Oc1cc(C)cc(C(C)C)c1` was -4%; that for `Cc1ccc(/C(=N/O)NC2CCCCC2)c(Oc2ccc(Cl)cc2)n1` was 22%. The figure for `Cc1ccc(/C(=N/O)NC2CC2)c(Oc2ccc(Cl)cc2)n1` is 9%; for `CC(C)COc1ncccc1/C(=N/O)N1C(C)CCC1C` (centres undefined) it is -2%; for `O/N=C(\NC1CCCC1)c1cccnc1Oc1ccccc1F` it is 96%. As for `Cc1ccccc1-c1nc(CNC23C[C@H]4C[C@@H](C2)C[C@@H](C3)C4)co1`, the “% inhibition” value turned out to be 49%. For `CSc1ccccc1Oc1ncccc1/C(=N/O)NCC1CC1`, the “% inhibition” value turned out to be 99%. Turning to `Cc1cc(C)cc(Oc2ccc(/C(=N/O)N3CCN(c4ccccc4)CC3)cn2)c1`, the “% inhibition” value is 9%. With `CCN(Cc1coc(-c2ccccc2C)n1)c1ccc2c(c1)OCO2`, the “% inhibition” value is 13%.

As to `CC(NCc1coc(-c2ccc(Br)cc2)n1)C1CCCCC1` (centres undefined), the “% inhibition” value is 36%. The value for `CCOc1ccccc1N(Cc1ccccc1)Cc1coc(-c2ccc(O)cc2)n1` was -16%; that for `CCC(C)(C)N/C(=N\O)c1ccc(Oc2cccc3c2OC(C)(C)C3)nc1` was 11%; that for `COc1ccccc1CN/C(=N\O)c1ccc(C)nc1OC1CCC1` was 6%.

Take `COc1ccc(CN/C(=N\O)c2ccc(C)nc2OCc2ccccc2F)cc1`: the “% inhibition” value is given as -1%.

Consider `O/N=C(\NCC1CCCO1)c1ccc(Oc2ccc(-n3ccnc3)cc2)nc1` (centres undefined), for which the “% inhibition” value was found to be 32%. As for `CCOc1ccccc1CN/C(=N\O)c1ccc(Oc2cc(C)cc(C)c2)nc1`, the “% inhibition” value was 28%. `Clc1ccc(-c2nc(CN(Cc3ccccn3)Cc3ccccn3)co2)c(Cl)c1`: the “% inhibition” value amounted to 58%. The value for `COCC(C)N/C(=N\O)c1cccnc1OCc1ccccc1F` (centres undefined) was -13%; that for `Cc1ccc(Oc2nc(C)ccc2/C(=N/O)Nc2ccccc2)c(C)c1` was -4%.

`Fc1ccc(-c2nc(CNC3CCc4ccccc43)co2)cc1` (centres undefined): the “% inhibition” value is 28%.

For the molecule `COc1ccc(CN/C(=N\O)c2cccnc2Oc2ccccc2OC)cc1`, the “% inhibition” value worked out at 13%. The value for `Oc1ccc(-c2nc(CNC3C[C@H]4CC[C@@H]3C4)co2)cc1` (some centres undefined) was 11%.

As to `Cc1ccc(/C(N)=N/O)c(Oc2ccc(C(C)C)cc2)n1`, the “% inhibition” value is recorded as 31%. The figure for `O/N=C(\NCc1cccnc1)c1ccnc(Oc2cc(Cl)ccc2Cl)c1` is 17%. The figure for `Cc1cc(C)cc(Oc2ccc(/C(=N/O)NC3CC(C)CC(C)(C)C3)cn2)c1` (centres undefined) is 14%. The value for `COc1ccc(-c2nc(CN3CCN(c4cccc(Cl)c4)CC3)co2)cc1` was 10%. As to `COC(=O)C1CCN(/C(=N\O)c2ccnc(Oc3ccc(F)c(Cl)c3)c2)CC1`, the “% inhibition” value was -5%. As for `COc1ccc(Oc2ncccc2/C(=N/O)NC2CCC2)cc1`, the “% inhibition” value turned out to be 98%.

In the case of `CC(C)c1cccc(Oc2cc(/C(=N/O)N3Cc4ccccc4C3)ccn2)c1`, the “% inhibition” value came out at 67%. As for `C#CC(CC)(CC)NCc1coc(-c2cccs2)n1`, the “% inhibition” value is -2%.

With `O/N=C(\NC1CCCC1)c1ccnc(Oc2ccc(F)c(Cl)c2)c1`, the “% inhibition” value amounted to 96%.

Consider `Cc1nccn1/C(=N\O)c1ccc(Oc2ccc(Cl)cc2)nc1`, for which the “% inhibition” value turned out to be 5%. Take `CCc1nccn1Cc1coc(-c2cccc(OC)c2)n1`: the “% inhibition” value is given as -9%.

Take `Cc1cc(C)cc(CN/C(=N\O)c2ccc(C)nc2Oc2cc(C)cc(C)c2)c1`: the “% inhibition” value worked out at 41%.

Consider `COc1ccc(Oc2nc(C)ccc2/C(=N/O)NC2CC2)cc1`, for which the “% inhibition” value is reported as 4%. The value for `CCOC(=O)C1CCCCN1Cc1coc(-c2ccc(O)cc2)n1` (centres undefined) was -1%; that for `Cc1ccc(/C(=N/O)NCc2ccco2)c(Oc2ccc(Cl)cc2-c2ccno2)n1` was 13%. The figure for `O/N=C(\NCc1ccncc1)c1ccc(Oc2c(F)c(F)cc(F)c2F)nc1` is 6%; for `Fc1ccc(-c2nc(CNC34C[C@H]5C[C@@H](C3)C[C@@H](C4)C5)co2)cc1` it is 58%. The figure for `CC(C)(C)c1ccc(-c2nc(CNCC3CC3)co2)cc1` is 99%; for `CCc1ccc(Oc2ncccc2/C(=N/O)NCc2ccccc2)cc1` it is 99%. Regarding `CCC(C)(C)N/C(=N\O)c1cccnc1Oc1ccc(-n2cncn2)cc1`, the “% inhibition” value amounted to 45%. The value for `CN(Cc1coc(-c2ccc(C(F)(F)F)cc2)n1)CC1OCCO1` was -7%; that for `COc1cccc(OC)c1CNCc1coc(-c2ccc(C(C)(C)C)cc2)n1` was 100%. The figure for `Fc1cccc(-c2nc(CN3CCN(c4cccc(Cl)c4)CC3)co2)c1` is 17%; for `CC1CCCCN1CCCNCc1coc(-c2cccc3ccccc23)n1` (centres undefined) it is 86%. The figure for `CCC(NCc1coc(-c2ccc(OC(F)(F)F)cc2)n1)c1ccccc1` (centres undefined) is -21%; for `Cc1cn(Cc2coc(-c3cccc(F)c3)n2)c(-c2ccccc2)n1` it is -9%; for `COCC(C)N/C(=N\O)c1ccc(C)nc1Oc1ccc(SC)c(C)c1` (centres undefined) it is -10%. On to `COc1ccc(Oc2ncccc2/C(=N/O)N2CCC3CCCCC3C2)cc1` (centres undefined), for which the “% inhibition” value amounted to -2%.

Take `CCC(NCc1coc(-c2cccc3ccccc23)n1)c1ccccc1` (centres undefined): the “% inhibition” value turned out to be 64%.
